Morphology score and SARS-CoV-2 infection rate data for 16 compounds are collected here from the supplement of paper PMC13380429.

For experiment [1], the system named is Vero E6 infected with SARS-CoV-2. Description: morphology score (similarity to uninfected cells); higher = more like uninfected cells. The note with it: 24 h.
Experiment [2] has the same test system. Description: SARS-CoV-2 infection rate relative to infected DMSO; higher = more infection, active = 60 or less. To be noted: 24 h.

Consider `CCCN(CCC)C(=O)Cc1c(-c2ccc(Cl)cc2)nc2ccc(Cl)cn12` [alpidem] (10 µM), for which, in experiment [1], the morphology score was determined as 0.0705. In addition, the SARS-CoV-2 infection rate in experiment [2] was 99.5% (inactive).

In experiment [1], `N#Cc1cc(CN2CCC(Nc3ncnc4sc(Cl)cc34)CC2)ccc1F` (10 µM) gave a morphology score of -0.299. For the same compound, the SARS-CoV-2 infection rate in experiment [2] was 116% (inactive).

The compound `CC(=O)[C@@]1(O)CC[C@H]2[C@@H]3C=C(Cl)C4=CC(=O)[C@@H]5C[C@@H]5[C@]4(C)[C@H]3CC[C@@]21C` (10 µM) had a morphology score in experiment [1] of 0.204. Besides, in experiment [2], the SARS-CoV-2 infection rate is 109% (inactive).

Consider `CCOC(=O)N1CSC[C@H]1C(=O)O` [telmesteine] (10 µM), for which, in experiment [1], the morphology score amounted to 0.00511. For the same compound, in experiment [2], the SARS-CoV-2 infection rate is 99.5% (inactive).

In experiment [1], `NCC1CC(=O)N(Cc2ccccc2)C1` (configuration not stated) [nebracetam] (10 µM) registered a morphology score of 0.0779. In addition, the SARS-CoV-2 infection rate in experiment [2] is 102% (inactive).

For the compound `C#Cc1cnc2nc(O)n(C(CC)CC)c2n1` [tirasemtiv] (10 µM), the morphology score in experiment [1] is -0.109. The SARS-CoV-2 infection rate in experiment [2] was 104% (inactive).

`CC(C)(C)/[N+]([O-])=C/c1ccc(S(=O)(=O)O)cc1S(=O)(=O)O` (10 µM): the morphology score in experiment [1] amounted to 0.00191. Also, the SARS-CoV-2 infection rate in experiment [2] was 114% (inactive).

In the case of `COc1ccc(-c2ccc3cc(C(=O)O)ccc3c2)cc1C12CC3CC(CC(C3)C1)C2` [adapalene] (10 µM), the morphology score in experiment [1] is -0.091. Also, the SARS-CoV-2 infection rate in experiment [2] was 104% (inactive).

In turn, `CCO[C@@H](Cc1ccc(OCCn2c(C)ccc2-c2ccc(SC)cc2)cc1)C(=O)O` [saroglitazar] (10 µM) registered a morphology score in experiment [1] of 0.336. For the same compound, the SARS-CoV-2 infection rate in experiment [2] is 92% (inactive).

Compound `CC#C[C@]1(O)CC[C@H]2[C@@H]3CCC4=CC(=O)CCC4=C3[C@@H](c3ccc(N(C)C)cc3)C[C@@]21C` [mifepristone] (10 µM) came in with a morphology score in experiment [1] of 0.443. Also, the SARS-CoV-2 infection rate in experiment [2] was 65.5% (inactive).

Compound `CCC(C)CCCC(=O)N[C@@H](CCN)C(=O)N[C@H](C(=O)N[C@@H](CCN)C(=O)N[C@H]1CCNC(=O)[C@H]([C@@H](C)O)NC(=O)[C@H](CCN)NC(=O)[C@H](CCN)NC(=O)[C@H](CC(C)C)NC(=O)[C@@H](CC(C)C)NC(=O)[C@H](CCN)NC1=O)[C@@H](C)O` (some centres not stated) [colistin] (10 µM) returned a morphology score in experiment [1] of 0.134. The SARS-CoV-2 infection rate in experiment [2] was 96.2% (inactive).

Consider `CC(C)NCC(O)c1ccc(N)c(C#N)c1` (configuration not stated) [cimaterol] (10 µM), for which, in experiment [1], the morphology score was -0.059. Also, in experiment [2], the SARS-CoV-2 infection rate was 104% (inactive).

In experiment [1], `O=C(/C=C/C=C/c1ccc2c(c1)OCO2)N1CCCCC1` [piperine] (10 µM) registered a morphology score of 0.0346. In addition, the SARS-CoV-2 infection rate in experiment [2] was 97.5% (inactive).

The compound `Cc1ccc(/N=C/N(C)/C=N/c2ccc(C)cc2C)c(C)c1` [amitraz] (10 µM) gave a morphology score in experiment [1] of 0.147. Also, the SARS-CoV-2 infection rate in experiment [2] was 106% (inactive).

Regarding `Cc1c(N)nc([C@H](CC(N)=O)NC[C@H](N)C(N)=O)nc1C(=O)N[C@H](C(=O)N[C@H](C)[C@@H](O)[C@H](C)C(=O)N[C@H](C(=O)NCCc1nc(-c2nc(C(=O)NCCC[S+](C)C)cs2)cs1)[C@@H](C)O)[C@@H](OC1OC(CO)C(O)C(O)C1OC1OC(CO)C(O)C(OC(N)=O)C1O)c1cnc[nH]1` (some centres not stated) [bleomycin] (10 µM), in experiment [1], the morphology score came out at 0.0285. Further, in experiment [2], the SARS-CoV-2 infection rate is 100% (inactive).

In experiment [1], `C[C@@H]([C@@H](O)c1ccc(O)cc1)N1CCC(O)(c2ccccc2)CC1` [traxoprodil] (10 µM) came in with a morphology score of -0.037. In addition, the SARS-CoV-2 infection rate in experiment [2] is 108% (inactive).
